Assay results: PubChem BioAssay (NCI)
About 83,000 compounds went through this panel and 20% of them were active in at least one assay; those are over-represented in the sample as a whole.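 48-hour exposure, single concentration, 96-well plates; percent growth endpoint where 0 means no net growth. Active: below 10.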 A number with no mark means an inactive call. Activity calls are given as the source filed them.

Assays:
Assay in all cases: NCI-60 one-dose screen, 48 h (100 = growth as untreated, 0 = no growth, -100 = all killed)
Conditions in all cases: 10 µM unless noted
[1] = test system: HCT-15 colon
[2] = test system: HT29 colon
[3] = test system: SNB-75 CNS
[4] = test system: SNB-19 CNS
[5] = test system: U251 CNS
[6] = test system: PC-3 prostate
[7] = test system: SK-MEL-5 melanoma
[8] = test system: UACC-62 melanoma
[9] = test system: LOX IMVI melanoma
[10] = test system: SK-MEL-28 melanoma

Row | SMILES | growth [1] | growth [2] | growth [3] | growth [4] | growth [5] | growth [6] | growth [7] | growth [8] | growth [9] | growth [10]
1 | Cn1c2ccc(Br)cc2c2c3c(c4c5cc(F)ccc5oc4c21)C(=O)N(O)C3=O | 89.2% | 101% | 70% | 74.3% | 79.8% | 68% | 90.3% | 80.2% | 61.9% | 112%
2 | Cc1cn(-c2cc(NC(=O)c3cncc(C#Cc4cnc5ccc(O[C@H]6CCOC6)nn45)c3)cc(C(F)(F)F)c2)cn1 | 82.8% | 69% | 92.9% | 117% | 105% | 96.5% | 70.6% | 70.6% | 62.6% | 76.3%
3 | CN(C)c1ncc(/C=C2\SC(=S)N(Cc3ccccc3Cl)C2=O)s1 | 84.6% | 88.8% | 88.1% | 78.6% | 42% | 91.1% | 101% | 94.6% | 69.2% | 104%
4 | Cc1occc1-c1nc2s/c(=C\c3cn(-c4ccccc4)nc3-c3ccccc3)c(=O)n2n1 | 99.2% | 101% | 84% | 96.8% | 97.1% | 90.6% | 92.4% | 92.1% | 103% | 101%
5 | CCCCCCNC(=O)Oc1ccc(/C(=C(/C)c2ccc(Cl)cc2)c2ccc(OCCN3CCCC3)cc2)cc1 | 0.291% (active) | -17.7% (active) | 67.2% | 45% | 29.6% | 37.5% | 14.9% | 20.8% | -98.6% (active) | -49.4% (active)
6 | CCC(CC)N1C(=O)/C(=c2\sc3n(c2=O)C2C(NN=3)N(CC)C(=O)N2CC)c2ccccc21 (stereo not given) | 10.4% | 5.44% (active) | -4.75% (active) | 26.4% | 27.1% | 33.7% | -20.1% (active) | 15.2% | 17.9% | 58.6%
7 | Cc1ccc(NC(=O)N[C@@H](Cc2cc(F)cc(F)c2)C(=O)NC2C(=O)N3CCC[C@H]3C(=O)N3CCCC[C@H]3C(=O)N[C@@H](C)C(=O)N3C[C@H](C)C[C@H]3C(=O)O[C@H]2C)c(F)c1 (stereo not given in full) | 14.1% | 26.5% | 34.7% | 26.3% | 28.3% | 15% | 2.32% (active) | 30.3% | 25.3% | 44.1%
8 | CC(C)=CCC[C@](C)(O)[C@H]1CC[C@]2(C)[C@@H]1CC[C@@H]1[C@@]3(C)CCC(NC(=O)c4ccccc4C(=O)O)C(C)(C)[C@@H]3CC[C@]12C (stereo not given in full) | 87.7% | 75.5% | 90.2% | 86.3% | 88.6% | 81.5% | 55.4% | 28.7% | 84.3% | 34.3%
9 | COC(=O)[C@@]1(C)CC[C@]2(C)CC[C@]3(C)C(=CC(=O)[C@@H]4[C@@]5(C)Cc6c(n(CC#CCN7CCN(C)CC7)c7ccccc67)C(C)(C)[C@@H]5CC[C@]43C)[C@@H]2C1 | 2.6% (active) | 14.4% | 100% | 54.3% | 57.5% | 62.1% | 87.2% | 97.7% | -91.6% (active) | 105%
10 | O=C1C[C@@H](c2ccccc2)Oc2c(Cc3ccccc3O)c(O)c(Cc3cc(Cc4cc(Cc5ccccc5O)ccc4O)ccc3O)c(O)c21 | 104% | 128% | 72.7% | 99.7% | 93.7% | 89.1% | 98.6% | 72.7% | 87.2% | 114%
11 | COc1cc(/C=N/Nc2ccnc3cc(Cl)ccc23)cc(OC)c1O | -58.9% (active) | 8.25% (active) | -81.5% (active) | -24.5% (active) | -87.1% (active) | -61.1% (active) | -92.7% (active) | 101% | -96.2% (active) | 98.4%
12 | O=C(NNc1nc2cc(F)ccc2n2cncc12)c1cnccn1 | 27.9% | 33.1% | 75.1% | 33.7% | 29.8% | 44.6% | -11.6% (active) | 17.5% | 13.7% | 26%
13 | COc1ccc(-c2nn(-c3ccccc3)cc2/C=C/C(=O)c2ccc(NC(=O)CCCCCCC(=O)NO)cc2)cc1 | 80.5% | 94.4% | 96.6% | 106% | 106% | 95.8% | 101% | 94.9% | 90.4% | 113%
14 | Cn1nc(Nc2ccccc2)c(C(=O)NN)c1N | 97.8% | 103% | 81.6% | 101% | 102% | 95.1% | 99.3% | 96.8% | 97.2% | 103%
15 | Nc1nc(-c2cccc([N+](=O)[O-])c2)c(N=Nc2ccccc2[N+](=O)[O-])s1 | 43.8% | 80.2% | -14.7% (active) | 12.4% | -79.5% (active) | 46.4% | 47% | 66.1% | 6.53% (active) | 88.4%
16 | CCCCCCNC(=O)Oc1ccc(/C(=C(/C)c2ccc(OC)cc2)c2ccc(OCCN3CCCC3)cc2)cc1 | 17.3% | 13.9% | 85.5% | 72.2% | 58.6% | 67.7% | 53.7% | 74.2% | -39.1% (active) | 60.3%
17 | N#Cc1c(NC(=O)c2ccccc2C(F)(F)F)sc2c1CCC(=O)C2 | -32.3% (active) | 8.88% (active) | 20.1% | 15.5% | 16.3% | 13% | -75.5% (active) | -26.9% (active) | 6.27% (active) | -14.9% (active)
18 | C#C[C@]1(O)CC[C@H]2[C@@H]3CC=C4c5sc(-c6ccc(OC)cc6)nc5CC[C@]4(C)[C@H]3CC[C@@]21C | 46.9% | 46.6% | 22.9% | 63.6% | 42.7% | 28.2% | 85.1% | 33.2% | 45% | 4.22% (active)
19 | COC(=O)c1c(C(=O)OC)c2n(CC(=O)Nc3cccc4cccnc34)c3ccccc3n2c1C(=O)c1ccc(C)cc1 | 97.6% | 102% | 101% | 91.1% | 97.7% | 82.5% | 96.4% | 84.6% | 98.9% | 110%
20 | CCCCCCCCCC[C@@H](C)[C@@H]1CC(=O)N[C@H]([C@@H](C)O)C(=O)N[C@@H](C)C(=O)N[C@H](C)C(=O)N[C@@H](CCC(N)=O)C(=O)N[C@H](Cc2ccc(O)cc2)C(=O)N[C@@H](C(C)CC)C(=O)O1 (stereo not given in full) | 101% | 68.3% | 52.5% | 51.9% | 51.6% | 39% | 48.1% | 92.4% | 71.2% | 82.5%
21 | C=CCn1c(SCC(=O)Nc2ccc(OC)cc2)nnc1-c1ccc(Cl)cc1 | 73.7% | 105% | 97.4% | 91.7% | 105% | 95.1% | 96.4% | 81.5% | 93.8% | 92.5%
22 | COc1c([C@@H](CC(C)C)OC(C)=O)ccc2c1C(=O)OCc1cc(C)cc(O)c1O2 | 17.3% | 13.5% | 50.6% | 36.3% | 20.1% | 29.8% | 8.29% (active) | 31.3% | 27.5% | 59.1%
23 | CN1CCN(Cc2ccc(NC(=O)c3cncc(C#Cc4[nH]nc5ncncc45)c3)cc2C(F)(F)F)CC1 | 65.4% | 25.8% | 78.2% | 97.3% | 76.8% | 81.3% | 71.2% | 39.6% | 13% | 37.7%
